# According to PubChem BioAssay (Tox21):
# Records with an inconclusive call do not appear. Where a call stands in place of a potency, no number is given. A number with no mark means an inactive call. Calls of active or inactive are those of the source. Unless noted, calls come from the whole dose curve; as a rule, active = well fitted curve in the direction sought with a large enough effect in the repeat runs; inconclusive = weak or mixed curves; inactive = no such curve, though single readings can be large; an effect the other way counts as inactive or inconclusive.
# Experiments:
# [1] = qHTS assay to identify small molecule that activate the aryl hydrocarbon receptor (AhR) signaling pathway - cell viability counter screen (AID 743086);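 note: HepG2 liver cells carrying the AhR DRE luciferase reporter; series mostly up to about 70 µM; nearly all actives have a fitted effect of over 45% in size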
# Procedure, shortened: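 Cytotoxicity counter screen: CellTiter-Fluor signal (30 min, 37 C) in 4000 HepG2 cells/well carrying the DRE-luciferase reporter, following 24 h compound exposure at 37 C.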
# [2] = biological target: Peroxisome proliferator-activated receptor gamma (Homo sapiens) (UniProt P37231); experiment: qHTS assay to identify small molecule agonists of the peroxisome proliferator-activated receptor gamma (PPARg) signaling pathway (AID 743094; active = well fitted activation curve with a large enough effect in the signal ratio in the repeat runs, not every such curve was filed as active; the % refers to the signal ratio)
# Procedure, shortened: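 Cell-based bla reporter, HEK293H background, PPARg-driven UAS. Pre-incubation 5 h, 37C, 5% CO2. Compound 17 h, 37C. Substrate 1 h RT; fluorescence.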
# [3] = qHTS assay for small molecule agonists of the antioxidant response element (ARE) signaling pathway (AID 743202; active = well fitted activation curve with a large enough effect in the signal ratio in the repeat runs, not every such curve was filed as active; the % refers to the signal ratio; note: potency is the fitted concentration of half-maximal effect)
# Procedure, shortened: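 After 16 hours of compound treatment at 37 C, HepG2 cells with a stably integrated ARE-driven beta-lactamase reporter were loaded 2 hours at room temperature with LiveBLAzer B/G FRET substrate and fluorescence intensity measured.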
# [4] = qHTS assay for small molecule agonists of the antioxidant response element (ARE) signaling pathway - cell viability counter screen (AID 743203; calls by dose curve; note: nearly all actives have a fitted effect of over 55% in size; note: potency is the fitted concentration of half-maximal effect)
# Procedure, shortened: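 Measured in the same wells as the beta-lactamase ARE reporter, this read-out is CellTiter-Glo luminescence from HepG2 ARE-bla cells given compounds for 16 hrs.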
# [5] = qHTS assay for small molecule activators of the heat shock response signaling pathway - cell viability counter screen (AID 743209); note: nearly all actives have a fitted effect of over 50% in size
# Procedure, shortened: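 Same-well multiplex: after 2.5 h room-temperature incubation with LiveBLAzer B/G substrate and fluorescence reading, CellTiter-Glo reagent was added to HSE-bla HeLa cells that had received compound for 5 h at 37 C; luminescence read after 30 min.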
# [6] = biological target: Peroxisome proliferator-activated receptor delta (Homo sapiens) (UniProt Q03181); experiment: qHTS assay to identify small molecule agonists of the peroxisome proliferator-activated receptor delta (PPARd) signaling pathway (AID 743212; calls by dose curve;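 note: HEK293H cells with PPARd UAS beta-lactamase reporter GeneBLAzer system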)
# Procedure, shortened: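 Beta-lactamase reporter readout: a ratiometric FRET signal from the LiveBLAzer substrate after 2 h at room temperature. Compound exposure at 37 °C in PPARδ-bla HEK293H cells driven by an upstream activator sequence.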
# [7] = qHTS assay to identify small molecule antagonists of the peroxisome proliferator-activated receptor delta (PPARd) signaling pathway - cell viability counter screen (AID 743213); note: nearly all actives have a fitted effect of over 50% in size; note: potency is the fitted concentration of half-maximal effect
# Procedure, shortened: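 In this counter screen, HEK293H cells carrying a UAS-beta-lactamase reporter are co-treated with test compounds and 300 nM L165041 (final) for 17 h at 37 C; cell viability is quantified by CellTiter-Glo luminescence.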
# [8] = biological target: Peroxisome proliferator-activated receptor delta (Homo sapiens) (UniProt Q03181); experiment: qHTS assay to identify small molecule antagonists of the peroxisome proliferator-activated receptor delta (PPARd) signaling pathway (AID 743215; active = well fitted inhibition curve with a large enough effect in the signal ratio in the repeat runs, not every such curve was filed as active; the % refers to the signal ratio;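 note: cells stimulated with agonist L165041 at 300 nM final during compound exposure; series mostly up to about 62 µM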)
# Procedure, shortened: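 Fluorescence from cleaved LiveBLAzer B/G FRET substrate (2 h, room temperature) reports PPARd-driven beta-lactamase in HEK293H UAS-bla cells. Cells had been treated 17 h at 37 C with compound plus 300 nM final L165041.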
# [9] = qHTS assay to identify small molecule agonists of the farnesoid-X-receptor (FXR) signaling pathway - cell viability counter screen (AID 743218); note: nearly all actives have a fitted effect of over 45% in size; note: potency is the fitted concentration of half-maximal effect
# Procedure, shortened: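 Readout: CellTiter-Glo luminescence, 30 min RT, multiplexed after the FXR-bla FRET reading. HEK 293T FXR-UAS-bla cells received compound 5 h post-plating and were incubated 16 h at 37 C.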
# [10] = qHTS assay to identify small molecule antagonists of the farnesoid-X-receptor (FXR) signaling pathway - cell viability counter screen (AID 743221; active = well fitted cell-killing curve with a large enough effect in the repeat runs, not every such curve was filed as active; note: nearly all actives have a fitted effect of over 50% in size)
# Procedure, shortened: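 After a 5 h settling period, FXR-bla HEK 293T cells receive compound and chenodeoxycholic acid (50 uM final) and incubate 16 h at 37 C; CellTiter-Glo luminescence, read after 30 min at room temperature, reports cell viability.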
# [11] = qHTS assay to identify small molecule antagonists of the peroxisome proliferator-activated receptor gamma (PPARg) signaling pathway - cell viability counter screen (AID 743194); note: nearly all actives have a fitted effect of over 55% in size
# Procedure, shortened: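 Viability was measured as CellTiter-Glo luminescence in GeneBLAzer PPARg UAS-bla HEK293H cells. These cells had been exposed 17 h at 37 C to compounds together with rosiglitazone at 50 nM final, with the beta-lactamase readout taken in the same wells.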
# [12] = qHTS assay for small molecule activators of the heat shock response signaling pathway (AID 743210; active = well fitted activation curve with a large enough effect in the signal ratio in the repeat runs, with a control signal flat, not every such curve was filed as active; the % refers to the signal ratio; note: series mostly up to about 63 µM)
# Procedure, shortened: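 Compound exposure lasted 5 h at 37 C in HeLa cells carrying a heat-shock-element-driven beta-lactamase reporter. Read-out: fluorescence intensity after 2.5 h room-temperature loading with LiveBLAzer B/G FRET substrate.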
# [13] = biological target: Vitamin D3 receptor (Homo sapiens) (UniProt P11473); experiment: qHTS assay to identify small molecule agonists of the vitamin D receptor (VDR) signaling pathway (AID 743222; calls by dose curve)
# Procedure, shortened: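 Following 4 h attachment at 37C, VDR-bla cells (2,000 per well) received DMSO-dissolved compounds or controls. After 16 h incubation, LiveBLAzer B/G FRET substrate was added and fluorescence read 2 h later at room temperature.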
# [14] = biological target: Vitamin D3 receptor (Homo sapiens) (UniProt P11473); experiment: qHTS assay to identify small molecule antagonists of the vitamin D receptor (VDR) signaling pathway (AID 743223; active = well fitted inhibition curve with a large enough effect in the signal ratio in the repeat runs, not every such curve was filed as active; the % refers to the signal ratio)
# Procedure, shortened: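 Reporter line VDR-bla; stimulus 1alpha,25-(OH)2 vitamin D3, 3 nM final; compound co-addition, 16 h 37C/5% CO2; LiveBLAzer B/G substrate 2 h RT; fluorescence intensity.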
# [15] = qHTS assay to identify small molecule agonists of the vitamin D receptor (VDR) signaling pathway - cell viability counter screen (AID 743224); note: nearly all actives have a fitted effect of over 50% in size; note: potency is the fitted concentration of half-maximal effect
# Procedure, shortened: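 In parallel with the bla FRET readout, cytotoxicity toward VDR-bla cells after 16 h compound exposure was assessed by CellTiter-Glo, with luminescence recorded after a 30 min room-temperature incubation.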
# [16] = qHTS assay to identify small molecule agonists of the peroxisome proliferator-activated receptor delta (PPARd) signaling pathway - cell viability counter screen (AID 743211); note: nearly all actives have a fitted effect of over 55% in size; note: potency is the fitted concentration of half-maximal effect
# Procedure, shortened: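 qHTS cell viability: PPARd-bla HEK293H; 17 h cpd, 37C; CellTiter-Glo, luminescence at 30 min RT.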
# [17] = biological target: Bile acid receptor (Homo sapiens) (UniProt Q96RI1); experiment: qHTS assay to identify small molecule agonists of the farnesoid-X-receptor (FXR) signaling pathway (AID 743220; active = well fitted activation curve with a large enough effect in the signal ratio in the repeat runs, not every such curve was filed as active; the % refers to the signal ratio)
# Procedure, shortened: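 FXR-UAS-bla HEK 293T cells carrying a UAS-driven beta-lactamase reporter were plated for 5 h at 37C/5% CO2, then exposed to DMSO-dissolved Tox21 10K compounds for 16 h at 37C. A LiveBLAzer B/G FRET substrate was loaded for 2 h at room temperature before fluorescence reading.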
# [18] = biological target: Peroxisome proliferator-activated receptor gamma (Homo sapiens) (UniProt P37231); experiment: qHTS assay to identify small molecule antagonists of the peroxisome proliferator-activated receptor gamma (PPARg) signaling pathway (AID 743191; calls by dose curve; note: series mostly up to about 63 µM; nearly all actives have a fitted effect of over 30% in size)
# Procedure, shortened: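 Beta-lactamase reporter under UAS control in HEK293H PPARg-bla cells; compound treatment 17 h at 37C. Read-out: fluorescence intensity after 1 h room-temperature incubation with LiveBLAzer B/G FRET substrate.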
# Peroxisome proliferator-activated receptor delta (Homo sapiens), sequence (Q03181 whole entry, looked up): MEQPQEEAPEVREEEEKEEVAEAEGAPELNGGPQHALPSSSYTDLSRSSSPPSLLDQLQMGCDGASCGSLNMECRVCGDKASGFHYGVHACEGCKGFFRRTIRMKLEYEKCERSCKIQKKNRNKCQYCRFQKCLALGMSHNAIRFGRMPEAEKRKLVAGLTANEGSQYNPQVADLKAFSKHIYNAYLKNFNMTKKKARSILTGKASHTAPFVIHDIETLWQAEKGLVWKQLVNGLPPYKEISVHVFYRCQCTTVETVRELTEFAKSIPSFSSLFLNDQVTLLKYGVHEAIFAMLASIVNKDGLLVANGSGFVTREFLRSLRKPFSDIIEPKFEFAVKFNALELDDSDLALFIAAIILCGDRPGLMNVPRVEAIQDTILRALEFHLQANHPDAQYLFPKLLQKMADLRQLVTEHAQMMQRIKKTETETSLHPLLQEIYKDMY
# Peroxisome proliferator-activated receptor gamma (Homo sapiens), sequence (P37231 whole entry, looked up): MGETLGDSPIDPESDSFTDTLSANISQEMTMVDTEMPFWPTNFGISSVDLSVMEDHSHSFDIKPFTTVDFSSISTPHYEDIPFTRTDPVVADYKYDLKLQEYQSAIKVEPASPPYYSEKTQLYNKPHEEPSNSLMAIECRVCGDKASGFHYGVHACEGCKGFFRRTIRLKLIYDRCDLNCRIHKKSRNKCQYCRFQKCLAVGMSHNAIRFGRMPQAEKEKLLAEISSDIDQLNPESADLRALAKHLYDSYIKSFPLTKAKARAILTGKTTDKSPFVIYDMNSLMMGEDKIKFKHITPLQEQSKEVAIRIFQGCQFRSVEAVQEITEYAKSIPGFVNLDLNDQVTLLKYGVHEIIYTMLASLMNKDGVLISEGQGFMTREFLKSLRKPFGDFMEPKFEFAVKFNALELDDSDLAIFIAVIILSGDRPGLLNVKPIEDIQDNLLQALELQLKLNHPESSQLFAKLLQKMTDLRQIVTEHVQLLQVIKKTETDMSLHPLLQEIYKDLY
# Vitamin D3 receptor (Homo sapiens), sequence (P11473 whole entry, looked up): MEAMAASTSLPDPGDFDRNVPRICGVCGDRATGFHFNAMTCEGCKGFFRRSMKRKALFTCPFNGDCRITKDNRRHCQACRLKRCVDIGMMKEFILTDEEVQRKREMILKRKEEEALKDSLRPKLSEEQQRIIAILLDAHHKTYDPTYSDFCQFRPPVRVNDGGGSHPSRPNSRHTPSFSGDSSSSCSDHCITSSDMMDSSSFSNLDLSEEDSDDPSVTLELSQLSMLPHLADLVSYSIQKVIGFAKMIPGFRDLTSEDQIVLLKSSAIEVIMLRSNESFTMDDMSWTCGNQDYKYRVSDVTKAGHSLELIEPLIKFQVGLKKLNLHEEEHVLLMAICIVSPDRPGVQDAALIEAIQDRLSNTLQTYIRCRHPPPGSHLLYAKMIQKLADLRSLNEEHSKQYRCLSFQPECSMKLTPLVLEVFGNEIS
# Bile acid receptor (Homo sapiens), sequence (Q96RI1 whole entry, looked up): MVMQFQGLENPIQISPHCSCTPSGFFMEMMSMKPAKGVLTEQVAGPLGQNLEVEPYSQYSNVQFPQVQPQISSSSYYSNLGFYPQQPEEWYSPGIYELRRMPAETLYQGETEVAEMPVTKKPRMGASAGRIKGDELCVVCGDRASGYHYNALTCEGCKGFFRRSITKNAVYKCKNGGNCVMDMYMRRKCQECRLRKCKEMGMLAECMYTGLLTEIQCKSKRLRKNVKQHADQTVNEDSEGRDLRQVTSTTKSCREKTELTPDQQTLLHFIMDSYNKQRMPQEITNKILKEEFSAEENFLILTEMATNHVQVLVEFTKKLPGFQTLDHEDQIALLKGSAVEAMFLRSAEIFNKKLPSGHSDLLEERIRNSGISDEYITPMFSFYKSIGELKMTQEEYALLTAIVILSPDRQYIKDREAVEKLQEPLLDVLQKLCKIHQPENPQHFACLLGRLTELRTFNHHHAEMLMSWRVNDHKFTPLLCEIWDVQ
SMILES,Potency [1],Potency [2],Potency [3],Potency [4],Potency [5],Potency [6],Potency [7],Potency [8],Potency [9],Potency [10],Potency [11],Potency [12],Potency [13],outcome [14],Potency [15],Potency [16],Potency [17],Potency [18]
O=C(Nc1ccccc1)c1ccccc1O,inactive,inactive,24.3 µM (active),inactive,inactive,inactive,inactive,inactive,inactive,inactive,–,–,–,–,–,–,–,–
C#C[C@]1(O)CC[C@H]2[C@@H]3CCc4cc(OC5CCCC5)ccc4[C@H]3CC[C@@]21C,inactive,inactive,–,–,inactive,–,–,–,26.6 µM (active),–,inactive,inactive,inactive,inactive,inactive,–,–,–
CC(C)CC(=O)C1C(=O)c2ccccc2C1=O,inactive,–,–,inactive,inactive,inactive,inactive,inactive,–,inactive,inactive,inactive,–,–,inactive,inactive,inactive,–
COC(C)(C)CCO,inactive,inactive,inactive,inactive,inactive,inactive,inactive,inactive,inactive,inactive,–,inactive,inactive,–,inactive,inactive,–,–
CNCCCN1c2ccccc2CCc2ccccc21,inactive,–,–,29.8 µM (active),inactive,–,9.44 µM (active),–,18.8 µM (active),–,inactive,–,–,–,15 µM (active),26.6 µM (active),inactive,–
CCOC(=O)C(O)c1ccccc1 (stereo not given),–,–,inactive,inactive,inactive,–,inactive,–,–,inactive,inactive,inactive,–,inactive,inactive,inactive,–,inactive
